Source: PubChem
In the library only some 12% were active in any assay of this set; here they are far more common.
Pf growth 96h: P. falciparum growth inhibition at 96 hour, primary screen for plastid delayed-death inhibitors; P. falciparum luciferase reporter growth, 96 h; Potency, µM (doses to about 28.7 µM), most hits filed as inhibitors; actives 6.9% (n = 320,000)
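96 h incubation, 37 C, 5% CO2, of luciferase-reporter P. falciparum-infected RBCs (2% hematocrit, 0.05% parasitemia final) with test compounds; endpoint luminescence.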
Sm TGR block: inhibitors of Schistosoma mansoni thioredoxin glutathione reductase; actives 3% (n = 360,000); AID 485364; purified TGR, DTNB reduction, TNB absorbance 405 nm; Potency, µM (series often up to 114 µM), usual class: inhibitors; also: nearly all actives have a fitted effect of over 60% in size
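Kinetic colorimetric format: TGR-catalysed, NADPH-driven DTNB reduction monitored via TNB absorbance. Enzyme dispensed at 20 nM; compound exposure 15 min at room temperature before reaction start.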
SARS PLP yeast: blocks SARS-CoV papain-like protease in a yeast assay; actives 0.19% (n = 330,000); Potency, µM (doses to about 32.9 µM), hits mostly activators; S. cerevisiae expressing SARS-CoV PLpro, growth rescue; calls by dose curve; also: nearly all actives have a fitted effect of over 55% in size
Pf growth 48h: P. falciparum growth inhibition at 48 hours (one generation); AID 504832; P. falciparum luciferase growth in erythrocytes, 48 h; actives 5.9% (n = 310,000); Potency, µM (doses to about 28.7 µM), hits mostly inhibitors
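Growth was read as firefly luciferase luminescence after a 48 h, 37 C, 5% CO2 exposure of compounds to reporter-bearing P. falciparum cultures (0.1% parasitemia, 2% hematocrit final) in Albumax-supplemented RPMI 1640.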
Large screens that a line does not name were inactive. Unless noted, calls follow the shape of the dose curve; as a rule, active = well fitted curve in the direction sought with a large enough effect; inconclusive = small, poorly fitted or top-dose-only effect, or another doubt; inactive = no such curve, though single readings can be large; an effect the other way counts as inactive or inconclusive.

CCOC(=O)NNc1ccccc1	none
COc1cc(OC)c(NC(=O)C(NS(=O)(=O)c2cccc3nsnc23)c2ccccc2)cc1Cl (stereo not drawn)	none (no result: Pf growth 96h, SARS PLP yeast, Pf growth 48h)
Cc1[nH]c2ccccc2c1C(=O)CN1CCN(c2ccc(Cl)cc2)CC1	Pf growth 96h inconclusive, Pf growth 48h inconclusive
CC(C)Cc1ccc(CN2CCCC(NC(=O)CCN3CCCO3)C2)cc1 (stereo not drawn)	Pf growth 96h inconclusive
CC(=O)c1ccc(S(=O)(=O)Nc2c(C)nn(C)c2C)cc1	Sm TGR block inconclusive
Cc1ccc(CC(=O)Nc2c(C(=O)N3CCN(c4ccccc4)CC3)oc3ccccc23)cc1	none (no result: Pf growth 96h, SARS PLP yeast, Pf growth 48h)
C/C=C\C=C/C(=O)Nc1cccc(C2=NOC3(C2)C[C@H](C(N)=O)N(C(=O)CC)C3)c1 (stereo partly drawn)	Sm TGR block 1.8µM
C#CCOCCOCCOCCNc1nc(N2CCN(C(=O)[C@H](CCC(=O)O)n3cc(C(N)CO)nn3)CC2)nc(N2CCN(C(=O)[C@H](Cc3ccc(O)cc3)n3cc(C(N)CC(C)C)nn3)CC2)n1 (stereo partly drawn)	Sm TGR block 10µM
CC(Nc1ccc(F)cc1F)C(=O)NC(=O)NC1CCCCC1 (stereo not drawn)	none
CCOc1ccccc1NC(=O)COC(=O)c1cn(CC)c2nc(C)ccc2c1=O	none (no result: Pf growth 96h, SARS PLP yeast, Pf growth 48h)
COc1ccc(NS(=O)(=O)c2cccc(C(=O)N3CCN(c4ccccc4O)CC3)c2)cc1	Pf growth 96h inconclusive, Pf growth 48h inconclusive
O=C(c1ccc2c(c1)OCO2)N1CCC2(CC1)Oc1ccc(Cl)cc1C(=O)C21CC(c2ccccc2)=NO1 (stereo not drawn)	Pf growth 96h 13µM, Pf growth 48h 12µM
COc1ccc(/C=C2\N=C(C)OC2=O)cc1OC	Sm TGR block 16µM
CCOC(=O)c1[nH]c2ccccc2c1NC(=O)c1ccc2c(c1)OCO2	none (no result: Pf growth 48h)
Cc1cccc(C)c1NC(=O)c1cc2sccc2n1Cc1ccc(F)cc1	none (no result: Pf growth 96h, SARS PLP yeast, Pf growth 48h)
CN1C(=O)NC(=O)/C(=C\c2ccc([N+](=O)[O-])o2)C1=O	Pf growth 96h inconclusive, Sm TGR block 7.94µM
Cc1cc(=O)oc2cc(OCC3CC(c4ccc(Cl)cc4)=NO3)ccc12 (stereo not drawn)	none (no result: Pf growth 96h)
COC(=O)C[C@]1(C(=O)OC)CN(C#N)N(c2ccc(Cl)cc2)C12c1ccccc1-c1ccccc12	Pf growth 96h 3.7µM, Pf growth 48h 3.7µM
Cc1ccc2cc3cc(C(=O)N4CCN(C(=O)c5ccco5)CC4)sc3nc2c1	Sm TGR block 45µM, Pf growth 48h inconclusive
CNc1c([N+](=O)[O-])cnn1-c1ccc(C)cc1	Pf growth 96h inconclusive, Pf growth 48h 3.3µM
CC(C)(O)[C@H](O)Cc1cc2ccc(=O)oc2cc1O[C@@H]1O[C@H](CO)[C@@H](O)[C@H](O)[C@H]1O	none (no result: Pf growth 96h, Sm TGR block, Pf growth 48h)
COc1cc(C(=O)N(C)C2CCCN(Cc3ccccc3F)C2)cc(OC)c1OC (stereo not drawn)	Pf growth 96h inconclusive
O=C(Oc1ccccc1N1C(=O)CCC1=O)c1ccco1	Pf growth 96h 9.3µM
CC1CCN(C(=O)COC(=O)/C=C/c2ccco2)CC1	none (no result: Pf growth 96h, Sm TGR block, Pf growth 48h)
Fc1cnc(N/N=C/c2ccc(-c3ccc(Br)cc3)o2)nc1N1CCOCC1	Pf growth 96h 5.9µM, Pf growth 48h inconclusive
Cc1cc(Cl)ccc1OCC(=O)NCCOC(=O)Nc1sc(=S)n(C)c1C	Pf growth 96h 4.7µM
O=C(COc1ccc([N+](=O)[O-])cc1)Nc1cc(S(=O)(=O)N2CCCCC2)ccc1N1CCCCC1	Pf growth 96h inconclusive, Pf growth 48h inconclusive
Cc1ccc(N(CC(=O)NCc2ccc(OC(C)C)cc2)S(=O)(=O)N(C)C)cc1	none (no result: Pf growth 96h, SARS PLP yeast, Pf growth 48h)
NC(=O)C1CCN(S(=O)(=O)c2ccccc2[N+](=O)[O-])CC1	Pf growth 96h inconclusive
CCOC(=O)Nc1sc(=S)n(C)c1C	none
Cc1c(C)n(C)c2ccc(C(=O)NCCc3ccc(Cl)cc3)cc12	none (no result: Pf growth 96h, SARS PLP yeast, Pf growth 48h)
COC(=O)c1ccc(Oc2nc(SC)nc(N(C)C)n2)cc1	none
c1ccc(C(CN2CCOCC2)c2ccccc2)cc1	Pf growth 96h 8.28µM
COc1ccc(NC(=O)C2CCCN2C(=O)NC2CCCCC2)c(OC)c1 (stereo not drawn)	none
CC(C)Cc1nn2cc(-c3cccc(Br)c3)nc2s1	none (no result: Pf growth 96h, SARS PLP yeast, Pf growth 48h)
CC(C)NC(=O)NC(=O)CSc1nnc(COc2ccccc2Cl)o1	none
Cc1ccccc1Nc1c(-c2cccs2)nc2cccc(C)n12	none (no result: Pf growth 96h, SARS PLP yeast, Pf growth 48h)
CCSc1cc(N2CC(C)OC(C)C2)nc(-c2ccccc2Cl)n1 (stereo not drawn)	Pf growth 48h 2.1µM (no result: Pf growth 96h)
CC1CCN(c2ccc(-c3cccc(NS(=O)(=O)c4ccc(F)cc4F)c3)nn2)CC1	none (no result: Pf growth 96h, SARS PLP yeast, Pf growth 48h)
CN(Cc1ccccc1)C(=O)COC(=O)/C=C/c1ccco1	Sm TGR block 3.5µM
Cc1ccc2c(c1)N(CC(=O)NCCc1ccccc1)C(=O)c1cccnc1O2	none
C/C(=C\c1ccccc1)C(=O)n1nnc2ccccc21	Sm TGR block 20µM
COc1ccc([C@@H]2[C@@H]3C(=O)N(C(C)(C)C)C(=O)[C@@H]3[C@]3(Cc4ccc(Cl)cc4)C(=O)N(c4cccc(C)c4)C(=O)N23)cc1	Pf growth 96h 8.3µM, Pf growth 48h inconclusive
N#Cc1ccccc1NC(=O)c1cc2c(=O)n3ccccc3nc2s1	none (no result: Pf growth 96h, SARS PLP yeast, Pf growth 48h)
CC(O)CN(CCN(CC(C)O)CC(C)O)CC(C)O (stereo not drawn)	none (no result: Sm TGR block, SARS PLP yeast)
O=C1C(=O)N(Cc2ccco2)C(c2cccc(Cl)c2)/C1=C(\O)c1ccc2c(c1)OCCO2 (stereo not drawn)	Sm TGR block 35µM
O=C(C1CCN(C2CCN(C/C(Cl)=C/c3ccccc3)CC2)CC1)N1CCOCC1	Pf growth 96h 10.4µM
CC(C)(C)c1ccc(C2=NC(=O)C(CC(=O)O)S2)cc1 (stereo not drawn)	Pf growth 48h 2.6µM
COc1cc(/C=N/N2CCCCC2)cc(OC)c1O	Sm TGR block 14.1µM
O=C(COC(=O)CNC(=O)c1ccco1)Nc1ncc(Cl)cc1Cl	Sm TGR block 39.8µM
CN1CCCN(Cc2nc(-c3cccc(C(F)(F)F)c3)no2)CC1	Pf growth 96h 12µM, Sm TGR block 25µM
C=CCNC(=S)N/N=C/c1ccc(-c2ccc(OC)cc2)o1	Pf growth 96h inconclusive, Pf growth 48h 5.22µM (no result: Sm TGR block)
Cc1cc[n+]2c3c(cccc13)CCC2	Pf growth 48h 3.7µM (no result: Pf growth 96h)
Cc1ccc(CNC(=O)C2CCCN(S(=O)(=O)c3c(C)noc3/C=C/N(C)C)C2)cc1 (stereo not drawn)	Pf growth 96h inconclusive, Pf growth 48h 13µM
Cc1ccc(S(=O)(=O)N2CCOCC2)cc1C(=O)OCC(=O)NCc1ccccc1	Pf growth 48h inconclusive (no result: SARS PLP yeast)
CCCCN(C)CCNC(=O)c1c[nH]c2ccc(S(=O)(=O)N(CC)CC)cc2c1=O	Pf growth 48h 3.7µM
C=C[C@@H]1c2c(F)cccc2N(S(=O)(=O)c2ccc(C)cc2)[C@H](c2ccc(OC(C)=O)cc2)C1(C#N)C#N	Pf growth 96h 2.6µM, Pf growth 48h 1.7µM
N#Cc1ccc(Oc2cccc3cccnc23)c([N+](=O)[O-])c1	none
CC(NC(=O)C(=O)N1CCCCC1)C(c1cccs1)N1CCN(c2ccccc2F)CC1 (stereo not drawn)	Pf growth 96h 1.31µM, Sm TGR block inconclusive, Pf growth 48h inconclusive
Cc1ccc(-n2nnnc2Sc2nc([N+](=O)[O-])nn2C)cc1C	Pf growth 96h inconclusive, Pf growth 48h 3.3µM
CCN1C(=O)/C(=C/c2ccc(C)s2)NC1=S	SARS PLP yeast inconclusive (no result: Pf growth 96h)
CN(Cc1ccccc1)Cc1nc2c([nH]1)c(=O)n(C)c(=O)n2C	Pf growth 96h 10.4µM, Pf growth 48h inconclusive
COc1ccc(F)cc1S(=O)(=O)N1CCN(C(=O)c2ccco2)CC1	Pf growth 96h 10µM
COc1ccc(N=Cc2c(O)c3ccccc3n2C(C)=O)cc1	Pf growth 96h inconclusive, Sm TGR block 28µM, Pf growth 48h inconclusive
